About 79,000 compounds went through this panel and 15% of them were active in at least one assay; those are over-represented in the sample as a whole. Unmarked numbers belong to inactive results. The source made the active and inactive calls. No stated cut-off is given here; in the data, active means growth inhibition above about 70%; inactive means the rest.
Legend:
[1] = NCI Yeast Anticancer Drug Screen. Data for the rad50 strain (AID 155);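 further: 0% = growth of vehicle-only cultures of the same strain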; settings: S. cerevisiae rad50 strain growth inhibition, active compounds read high
In short: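 Genetically altered yeast (DNA repair pathway); compound treatment; growth inhibition vs vehicle ctrl.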

[2] = NCI Yeast Anticancer Drug Screen. Data for the mec2-1 strain (AID 157); settings: S. cerevisiae mec2-1 strain, active compounds read high
In short: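 Mutant yeast (mec2-1) grown with compound; growth inhibition relative to vehicle control reported.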

[3] = NCI Yeast Anticancer Drug Screen. Data for the sgs1 mgt1 strain (AID 161);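 further: 0% = growth of cultures given vehicle only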; settings: S. cerevisiae sgs1 mgt1 strain, active compounds read high
In short: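 This yeast growth screen uses a strain with defined DNA-repair lesions; compound-treated growth is compared with vehicle-treated growth.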

[4] = NCI Yeast Anticancer Drug Screen. Data for the cln2 rad14 strain (AID 165);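 further: 0% = growth equal to vehicle treated cultures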; settings: S. cerevisiae cln2 rad14 strain, active compounds read high
In short: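 Readout is yeast growth inhibition versus vehicle-treated controls, using a strain with cln2 and rad14 alterations exposed to compound.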

[5] = NCI Yeast Anticancer Drug Screen. Data for the bub3 strain (AID 167); settings: S. cerevisiae bub3 mutant strain, active compounds read high
In short: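 Yeast carrying a defined mutation is treated with each compound, and growth is compared with that of vehicle-exposed cells to give inhibition.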

[6] = NCI Yeast Anticancer Drug Screen. Data for the mlh1 rad18 strain (AID 175); settings: S. cerevisiae mlh1 rad18 strain growth inhibition, active compounds read high
In short: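 Genetically defined yeast (DNA repair-deficient) exposed to compounds; growth inhibition determined relative to vehicle.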

[7] = at 5.0 µM (retest, dose inferred, filed as 0.5)
[8] = at 50.0 µM (retest, dose inferred, filed as 5.0)

| Compound | growth inhibition [1, 7] [%] | growth inhibition [1, 8] | growth inhibition ([1]; at 50.0 µM) | growth inhibition [2, 7] [%] | growth inhibition [2, 8] | growth inhibition ([2]; at 50.0 µM) | growth inhibition [3, 7] | growth inhibition [3, 8] | growth inhibition ([3]; at 50.0 µM) | growth inhibition [4, 7] | growth inhibition [4, 8] | growth inhibition ([4]; at 50.0 µM) | growth inhibition [5, 7] | growth inhibition [5, 8] | growth inhibition ([5]; at 50.0 µM) | growth inhibition [6, 7] [%] | growth inhibition [6, 8] | growth inhibition ([6]; at 50.0 µM) |
| --- | --- | --- | --- | --- | --- | --- | --- | --- | --- | --- | --- | --- | --- | --- | --- | --- | --- | --- |
| CC(CC(C)[C@H]1CCC2[C@H]3C(CC(=O)[C@@]21C)[C@@]1(C)CCC(O)C[C@H]1C[C@@H]3O)C(=O)O (stereo not given in full) | -1 | 99% (active) | 98.3% (active) | 1 | 99% (active) | 98.5% (active) | -1% | 98% (active) | 98.8% (active) | -4% | 99% (active) | 96.8% (active) | -4% | 98% (active) | 99% (active) | 10 | 99% (active) | 98.2% (active) |
| Nc1ccc(-c2cccc(-c3ccccc3)c2)cc1 | -8 | 94% (active) | 98% (active) | -11 | 94% (active) | 97.7% (active) | -11% | 97% (active) | 96.2% (active) | -40% | 96% (active) | 98.7% (active) | -15% | 97% (active) | 98.3% (active) | -27 | 97% (active) | 97.6% (active) |
| CC(=O)N1C=C2CCC3c4ccccc4NC3C2CC1 (stereo not given) | -2 | 15% | 33.2% | 1 | 4% | 4.05% | -4% | 13% | 34.5% | -51% | 0% | -29.1% | -11% | 47% | -4.6% | -7 | -2% | 19.1% |
| CN(C)CC/C(=N\Nc1ccc([N+](=O)[O-])cc1)c1ccccc1 | 12 | 65% | 99.5% (active) | 8 | 86% (active) | 84.4% (active) | 29% | 96% (active) | 99.2% (active) | 1% | 62% | 98.8% (active) | 8% | 98% (active) | 99.7% (active) | 19 | 97% (active) | 98.5% (active) |
| O=[N+]([O-])C(=C1Nc2ccccc2N1)C(Cl)=C(Cl)Cl | 10 | 8% | -4.9% | 10 | 15% | 3.3% | 13% | 22% | 9.85% | 10% | 10% | -13.8% | 11% | 12% | -2.55% | 15 | 16% | 11% |
| CN(C)c1cc2c(cc1[N+](=O)[O-])-c1ccccc1C2O (stereo not given) | 5 | 48% | 91.4% (active) | -1 | 28% | 29.9% | 0% | 57% | 56.6% | -4% | 34% | 41.4% | -6% | 60% | 70.5% (active) | 5 | 74% (active) | 86.6% (active) |
| Cc1ccc(C)c(C2CCCCC2O)c1 (stereo not given) | -1 | -80% | 4.5% | -8 | -25% | -11.7% | -1% | -23% | -9.1% | 9% | -5% | 71.5% (active) | -13% | -87% | 51.1% | 0 | -40% | -16.1% |
| Clc1ccc(C(c2ccc(Cl)cc2)c2cncnc2)cc1 | 18 | 96% (active) | 89.8% (active) | 6 | 99% (active) | 90% (active) | 15% | 95% (active) | 89.4% (active) | 10% | 98% (active) | 89.2% (active) | 40% | 97% (active) | 84.2% (active) | 13 | 97% (active) | 86.8% (active) |
| C#Cc1cccc(N2C(=O)CCC2=O)c1 | 36 | 44% | 91.7% (active) | 48 | 43% | 93.6% (active) | 99% (active) | 99% (active) | 94.1% (active) | 97% (active) | 99% (active) | 91.2% (active) | 100% (active) | 97% (active) | 92.3% (active) | 42 | 40% | 91.8% (active) |
| COC(=O)NC1CCCCCCCCCCC1I (stereo not given) | -4 | 97% (active) | 98.5% (active) | 14 | 99% (active) | 82.3% (active) | -5% | 99% (active) | 17.1% | 19% | 99% (active) | -2.05% | -5% | 99% (active) | 3.35% | 5 | 98% (active) | 99% (active) |

Source: PubChem BioAssay (NCI)
